Results: the supplement of paper PMC10849652
About 7,900 targets were measured; listed, in parts, are those with a hit and a random draw of the rest. About 0.6% of all pairs of compound and target were hits.

Compound: c1cn2cc(-c3ccc4cn[nH]c4c3)nc(Nc3ccc(N4CCOCC4)cc3)c2n1 [entospletinib]
Assay: log2 fold change, soluble protein after heating vs DMSO (PISA); higher = thermal stabilisation; K562 cells, 10 uM, 30 min; active = over 0.2 and 3.5 SD of the protein, either way, in both replicates (recomputed)
In short: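 Values are thermal stability changes relative to control samples and are taken from duplicates. They are stated as log2 fold changes. Before quantification by TMTpro 16plex LC-MS/MS with equalised channel sums, K562 cells at 2×10^6 cells/mL were treated with 10 μM compound for 30 min, heated in aliquots for 3 min across 48°C-58°C, pooled, extracted in PBS with 0.5% NP-40 at 4°C, and centrifuged at 21,000xg for 90 min to give the soluble supernatant.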

Sequence of UniProt Q9NV70 (Q9NV70 whole entry, looked up): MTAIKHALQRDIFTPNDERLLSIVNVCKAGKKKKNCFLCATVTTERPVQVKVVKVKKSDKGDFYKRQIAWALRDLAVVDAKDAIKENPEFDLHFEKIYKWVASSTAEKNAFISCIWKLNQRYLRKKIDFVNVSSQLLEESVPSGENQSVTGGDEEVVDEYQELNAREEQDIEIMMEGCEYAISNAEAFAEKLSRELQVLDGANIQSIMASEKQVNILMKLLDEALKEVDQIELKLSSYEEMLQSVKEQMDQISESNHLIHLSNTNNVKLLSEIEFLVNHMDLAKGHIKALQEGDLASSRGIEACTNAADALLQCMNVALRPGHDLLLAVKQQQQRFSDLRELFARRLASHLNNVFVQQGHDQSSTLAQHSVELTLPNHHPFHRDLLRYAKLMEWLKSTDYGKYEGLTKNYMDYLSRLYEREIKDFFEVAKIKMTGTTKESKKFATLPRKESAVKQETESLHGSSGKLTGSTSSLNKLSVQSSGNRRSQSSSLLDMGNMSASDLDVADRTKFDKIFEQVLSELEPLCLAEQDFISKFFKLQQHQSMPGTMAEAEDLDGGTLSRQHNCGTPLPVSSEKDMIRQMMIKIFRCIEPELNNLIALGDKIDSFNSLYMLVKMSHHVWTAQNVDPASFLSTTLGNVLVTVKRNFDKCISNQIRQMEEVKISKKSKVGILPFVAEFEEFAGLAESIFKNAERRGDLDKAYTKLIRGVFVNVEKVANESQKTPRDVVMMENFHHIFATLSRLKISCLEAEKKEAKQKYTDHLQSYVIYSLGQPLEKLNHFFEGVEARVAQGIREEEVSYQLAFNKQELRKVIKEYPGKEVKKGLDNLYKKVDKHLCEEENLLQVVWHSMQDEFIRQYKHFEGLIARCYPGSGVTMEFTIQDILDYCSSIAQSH
Sequence of UniProt Q15369 (Q15369 whole entry, looked up): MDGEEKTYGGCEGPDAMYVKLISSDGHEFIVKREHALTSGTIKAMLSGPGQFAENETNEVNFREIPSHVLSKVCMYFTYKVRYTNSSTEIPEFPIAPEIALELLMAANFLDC
Sequence of UniProt P98082 (P98082 whole entry, looked up): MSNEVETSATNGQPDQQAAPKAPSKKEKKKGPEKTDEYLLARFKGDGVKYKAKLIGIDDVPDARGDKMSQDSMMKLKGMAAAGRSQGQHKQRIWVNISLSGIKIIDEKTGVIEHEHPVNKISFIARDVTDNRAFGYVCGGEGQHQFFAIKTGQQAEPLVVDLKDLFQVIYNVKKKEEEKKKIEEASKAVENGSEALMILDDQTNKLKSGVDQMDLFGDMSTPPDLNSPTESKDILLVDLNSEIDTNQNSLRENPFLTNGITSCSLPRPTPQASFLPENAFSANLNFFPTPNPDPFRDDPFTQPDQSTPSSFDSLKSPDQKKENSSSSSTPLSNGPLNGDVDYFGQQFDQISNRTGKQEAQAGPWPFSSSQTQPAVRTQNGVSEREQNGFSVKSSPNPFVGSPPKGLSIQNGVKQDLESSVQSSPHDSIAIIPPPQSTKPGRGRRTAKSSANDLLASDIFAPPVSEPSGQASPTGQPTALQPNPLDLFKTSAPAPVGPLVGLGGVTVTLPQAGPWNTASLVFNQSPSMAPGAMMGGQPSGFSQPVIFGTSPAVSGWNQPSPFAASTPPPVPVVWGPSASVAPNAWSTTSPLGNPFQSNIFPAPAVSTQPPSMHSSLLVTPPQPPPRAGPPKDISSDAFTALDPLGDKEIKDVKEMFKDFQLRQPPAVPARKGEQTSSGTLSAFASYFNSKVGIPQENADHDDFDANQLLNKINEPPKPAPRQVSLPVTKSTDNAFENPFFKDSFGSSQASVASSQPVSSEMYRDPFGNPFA
Sequence of UniProt Q6UX07 (Q6UX07 whole entry, looked up): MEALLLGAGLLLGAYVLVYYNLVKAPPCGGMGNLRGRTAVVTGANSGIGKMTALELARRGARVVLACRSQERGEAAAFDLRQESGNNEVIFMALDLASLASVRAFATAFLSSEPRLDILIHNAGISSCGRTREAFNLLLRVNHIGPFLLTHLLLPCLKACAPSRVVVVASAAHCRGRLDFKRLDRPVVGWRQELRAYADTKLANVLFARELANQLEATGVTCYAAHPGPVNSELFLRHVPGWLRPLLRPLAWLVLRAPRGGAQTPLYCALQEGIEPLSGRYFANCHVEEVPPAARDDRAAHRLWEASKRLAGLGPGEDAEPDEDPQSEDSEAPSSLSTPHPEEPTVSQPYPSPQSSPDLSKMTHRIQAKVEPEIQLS
Sequence of UniProt Q16531 (Q16531 whole entry, looked up): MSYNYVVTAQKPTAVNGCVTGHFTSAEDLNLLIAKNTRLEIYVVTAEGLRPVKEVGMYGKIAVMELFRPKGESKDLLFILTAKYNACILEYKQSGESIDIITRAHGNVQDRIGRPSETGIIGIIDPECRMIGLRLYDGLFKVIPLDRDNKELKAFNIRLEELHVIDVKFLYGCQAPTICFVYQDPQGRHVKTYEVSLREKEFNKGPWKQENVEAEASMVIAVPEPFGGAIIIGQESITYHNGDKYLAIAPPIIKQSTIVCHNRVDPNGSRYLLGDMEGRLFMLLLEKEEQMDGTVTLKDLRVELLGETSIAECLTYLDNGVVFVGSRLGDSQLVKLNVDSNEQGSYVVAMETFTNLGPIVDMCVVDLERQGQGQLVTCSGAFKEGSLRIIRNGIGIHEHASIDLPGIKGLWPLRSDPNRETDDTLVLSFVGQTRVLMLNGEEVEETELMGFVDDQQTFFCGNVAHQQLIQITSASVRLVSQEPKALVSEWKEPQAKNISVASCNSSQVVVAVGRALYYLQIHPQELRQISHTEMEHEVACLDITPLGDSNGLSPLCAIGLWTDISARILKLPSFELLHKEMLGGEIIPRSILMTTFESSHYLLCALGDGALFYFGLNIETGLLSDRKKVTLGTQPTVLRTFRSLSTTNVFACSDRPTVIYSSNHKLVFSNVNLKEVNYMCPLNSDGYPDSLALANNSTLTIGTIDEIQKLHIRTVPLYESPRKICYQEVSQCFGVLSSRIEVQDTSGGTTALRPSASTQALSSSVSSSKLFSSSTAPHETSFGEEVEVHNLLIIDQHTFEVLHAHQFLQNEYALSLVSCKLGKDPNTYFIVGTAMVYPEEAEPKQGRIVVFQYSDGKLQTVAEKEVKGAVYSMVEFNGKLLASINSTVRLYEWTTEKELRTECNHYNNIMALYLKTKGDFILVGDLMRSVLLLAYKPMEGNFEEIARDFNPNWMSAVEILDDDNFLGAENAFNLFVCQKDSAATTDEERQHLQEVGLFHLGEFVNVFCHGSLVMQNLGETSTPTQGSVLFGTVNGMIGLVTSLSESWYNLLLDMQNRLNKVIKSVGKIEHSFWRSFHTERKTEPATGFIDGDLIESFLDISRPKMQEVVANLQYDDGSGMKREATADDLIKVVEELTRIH
Sequence of UniProt Q8NBA8 (Q8NBA8 whole entry, looked up): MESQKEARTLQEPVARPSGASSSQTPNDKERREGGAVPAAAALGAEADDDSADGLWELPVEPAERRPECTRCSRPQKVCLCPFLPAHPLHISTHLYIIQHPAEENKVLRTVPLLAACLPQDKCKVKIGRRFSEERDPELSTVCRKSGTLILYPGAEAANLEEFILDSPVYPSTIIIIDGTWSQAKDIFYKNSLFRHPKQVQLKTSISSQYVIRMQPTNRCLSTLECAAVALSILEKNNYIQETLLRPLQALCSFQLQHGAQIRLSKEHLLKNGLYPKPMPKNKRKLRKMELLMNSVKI
Sequence of UniProt Q9NVR5 (Q9NVR5 whole entry, looked up): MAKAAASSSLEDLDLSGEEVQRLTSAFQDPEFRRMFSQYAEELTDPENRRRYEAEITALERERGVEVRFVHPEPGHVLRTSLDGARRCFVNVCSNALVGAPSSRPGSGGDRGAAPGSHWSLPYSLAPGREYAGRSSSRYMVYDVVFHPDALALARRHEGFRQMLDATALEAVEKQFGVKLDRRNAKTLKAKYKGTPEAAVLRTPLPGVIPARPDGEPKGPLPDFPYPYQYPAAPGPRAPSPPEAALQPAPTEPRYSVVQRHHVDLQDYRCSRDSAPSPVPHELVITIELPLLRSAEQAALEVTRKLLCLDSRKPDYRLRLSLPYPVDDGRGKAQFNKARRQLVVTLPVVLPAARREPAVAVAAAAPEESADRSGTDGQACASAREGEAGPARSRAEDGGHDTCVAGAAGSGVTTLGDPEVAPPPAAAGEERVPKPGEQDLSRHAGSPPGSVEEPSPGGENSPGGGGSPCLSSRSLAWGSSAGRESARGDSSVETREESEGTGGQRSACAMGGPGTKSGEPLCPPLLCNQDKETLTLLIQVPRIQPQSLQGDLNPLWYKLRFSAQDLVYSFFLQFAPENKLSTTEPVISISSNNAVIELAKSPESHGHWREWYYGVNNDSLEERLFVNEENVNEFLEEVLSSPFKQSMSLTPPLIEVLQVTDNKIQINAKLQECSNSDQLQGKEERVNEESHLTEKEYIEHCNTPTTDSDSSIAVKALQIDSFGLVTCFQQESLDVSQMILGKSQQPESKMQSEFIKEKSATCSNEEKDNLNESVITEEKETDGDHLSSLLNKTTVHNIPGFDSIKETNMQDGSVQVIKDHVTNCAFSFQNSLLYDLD
Sequence of UniProt Q8N128 (Q8N128 whole entry, looked up): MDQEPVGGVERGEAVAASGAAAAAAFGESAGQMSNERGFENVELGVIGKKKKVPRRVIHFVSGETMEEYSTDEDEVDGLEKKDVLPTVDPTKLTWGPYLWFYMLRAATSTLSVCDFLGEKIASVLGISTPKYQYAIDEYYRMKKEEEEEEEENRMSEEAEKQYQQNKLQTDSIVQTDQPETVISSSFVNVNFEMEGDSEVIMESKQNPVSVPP
Sequence of UniProt Q96LJ7 (Q96LJ7 whole entry, looked up): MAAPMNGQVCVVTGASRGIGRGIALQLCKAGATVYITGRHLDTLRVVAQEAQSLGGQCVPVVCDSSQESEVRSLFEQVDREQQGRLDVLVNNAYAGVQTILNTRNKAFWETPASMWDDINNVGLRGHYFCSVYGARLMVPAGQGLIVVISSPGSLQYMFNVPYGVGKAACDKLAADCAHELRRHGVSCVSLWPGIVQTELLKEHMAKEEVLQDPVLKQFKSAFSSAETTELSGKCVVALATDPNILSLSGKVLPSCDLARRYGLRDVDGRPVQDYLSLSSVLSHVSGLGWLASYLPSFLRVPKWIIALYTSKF

log2 fold change, inactive:
DHRS13 (UniProt Q6UX07) -0.111
EXOC1 (UniProt Q9NV70) -0.035
FAM118A (UniProt Q9NWS6) 0.248
DTWD2 (UniProt Q8NBA8) 0.127
DNAAF2 (UniProt Q9NVR5) 0.051
DDB1 isoform 2 (UniProt Q16531) 0.162
ELOC (UniProt Q15369) 0.028
DHRS1 (UniProt Q96LJ7) -0.613
FAM83D (UniProt Q9H4H8) 0.028
DAB2 (UniProt P98082) 0.043
FAM177A1 isoform 2 (UniProt Q8N128) 0.05
